This note sets out measurements from PubChem BioAssay (NCATS).

Values without a mark were called inactive. Results filed as inconclusive are left out. Active and inactive are the calls of the source. Unless noted, calls follow the shape of the dose curve; as a rule, active = well fitted curve in either direction with a large enough effect (not every such curve was filed as active); inconclusive = small, poorly fitted or top-dose-only effect, or another doubt; inactive = flat fitted curve, though single readings scatter. Where only a bound is given, the exact number is not on record here.

The nature of assay [1]: AP1 Signaling Pathway (AID 357). Also: % is scaled to controls: 0 for no effect and ±100 for the full control effect. As to conditions: ME-180 AP-1-bla reporter, EGF-induced, beta-lactamase ratio, 5 h; at 17.2 µM (top of the series) unless noted. The procedure, abridged: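 Cells are seeded overnight, exposed to compound titrations and an EC50 level of EGF for 5 hours at 37 °C, then loaded with CCF4 dye for 2.5 hours. Beta-lactamase activity under the AP-1 element is read as a blue/green ratio.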

The nature of assay [2]: NFAT Signaling Pathway (AID 444).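 Also: carbachol stimulus at about its EC50 of 1 µM final; % is scaled to controls: 0 for no effect and ±100 for the full control effect.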 The settings on record: Jurkat NFAT-bla M1, carbachol, beta-lactamase ratio, 5 h; at 17.2 µM (top of the series) unless noted. The procedure, abridged:
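Read-out: CCF4 FRET ratio (460 nm/530 nm) after 1 h RT dye loading, used for %activity and AC50 from titration series. Cells: Jurkat NFAT-β-lactamase/M1 line, treated with compound plus 1 uM carbachol for 5 h, 37 °C.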

Assay [3] in a line: Stat Signaling Pathway (AID 446).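 Also: ME-180 cervical cancer cells given 40 pM IL-6 alongside compound; SIE-controlled beta-lactamase reporter measured as 460/530 nm FRET emission ratio; % is scaled to controls: 0 for no effect and ±100 for the full control effect.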 The procedure, abridged: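 ME-180 SIE-bla cells; overnight plating; cpd + IL-6 40 pM, 5 h, 37 C; LiveBLAzer 2.5 h RT; 460/530 nm emission ratio. Normalized to 300 pM IL-6 and 125 nM JAK inhibitor controls.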
Assay [4] concerns the target Glucocorticoid receptor (Homo sapiens) (UniProt P04150). Nature of the assay: GR-GFP Redistribution (AID 450;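 active = compounds whose dose series gives a full or clear partial fitted curve of increased nuclear translocation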; also: potency is read from the fitted curve at half-maximal effect). The settings on record: U2OS GR-GFP nuclear translocation, laser cytometry, 2 h.
In assay [5] the target is Cytochrome P450 1A2 (Homo sapiens) (UniProt P05177). As to the kind of experiment: p450-cyp1a2 (AID 410; calls by dose curve;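 also: -100% = full effect of reference inhibitor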). Put shortly:
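Inhibition was calculated relative to 57 uM furafylline (full inhibition). The reaction used human CYP1A2 at 20nM with Luciferin-ME at its Km, 100uM, driven by an NADPH-regenerating system for 60 min at room temperature.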

Assay [6] deals with Glucocorticoid receptor (Homo sapiens) (UniProt P04150). Nature of the assay: GR-EFC Redistribution (AID 451; calls by dose curve; also: potency is read from the fitted curve at half-maximal effect). The settings on record: CHO-K1 GR-EFC translocation, beta-gal luminescence, 2 h. Put shortly:
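Translocation of GR-ED fusion to nuclear EA restores b-gal, read by luminescence after 1 h room-temperature detection. Engineered CHO-K1 biosensor cells, 1,000/well, exposed 2 h at 37 C to titrations up to 46 uM final.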

Assay [7] deals with Cytochrome P450 2C9 (Homo sapiens) (UniProt P11712). Nature of the assay: qHTS Assay for Inhibitors and Substrates of Cytochrome P450 2C9 (AID 883; active = well fitted curve in the direction sought with a large enough effect; an effect the other way counts as inactive or inconclusive; also: % is scaled to controls: 0 for no effect and ±100 for the full control effect; nearly all actives have a fitted effect of over 60% in size). The procedure, abridged:
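Luminescent read-out of deoxyluciferin hydroxylation, normalized to 57uM sulphaphenazole (AC100). Reaction: 10nM enzyme, 100uM Luciferin-H (equal to KM), 25mM KPO4, 10 min compound preincubation, then 60 min with NADPH regeneration, both at 37C.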

For assay [8], the target named is Cytochrome P450 2C19 (Homo sapiens) (UniProt P33261). Nature of the assay: qHTS Assay for Inhibitors and Substrates of Cytochrome P450 2C19 (AID 899; active = well fitted curve in the direction sought with a large enough effect; an effect the other way counts as inactive or inconclusive; also: nearly all actives have a fitted effect of over 60% in size; also: potency is read from the fitted curve at half-maximal effect). The procedure, abridged:
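Luminescence readout of luciferin formed from 10uM Luciferin-H EGE (KM level) by 5 nM CYP2C19 in 50mM KPO4. 60 min NADPH-driven reaction at 37C after 10 min compound preincubation; data scaled to 57uM ketoconazole inhibition.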
Background: Quantitative high-throughput screening tests each substance at several concentrations.

Assay [9] addresses 3',5'-cyclic-AMP phosphodiesterase 4B (Homo sapiens) (UniProt Q07343). Nature of the assay: qHTS Assay for Inhibitors of PDE-IV (AID 607; active = well fitted activation curve with a large enough effect in the main read-out, with a control signal flat, not every such curve was filed as active; also: % of control where 0% means no effect). The procedure, abridged: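 ACTOne HEK293 cells carry a modified cAMP-gated CNG channel and express endogenous PDE4; plated 1000 cells/well, compounds up to 22.9 uM final. Membrane-potential dye fluorescence (ex 535/em 590) was read; parental cells received 10 uM forskolin + 100 uM RO 20-1724.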

For assay [10], the target named is Guanine nucleotide-binding protein G(i) subunit alpha-1 (Homo sapiens) (UniProt P63096). As to the kind of experiment: qHTS Assay for Inhibitors of RGS12 GoLoco Motif Activity (Green Fluorophore) (AID 879; active = well fitted curve in the direction sought with a large enough effect; an effect the other way counts as inactive or inconclusive;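 also: 0% = labeled peptide with Gαi1 and full inhibition = labeled peptide alone without protein; negative values mean loss of peptide binding seen as reduced polarization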). The procedure, abridged:
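Fluorescence polarization assay: 50 nM Gαi1 with 10 nM FITC-labeled RGS12 GoLoco peptide in 10 mM Tris pH 7.5, 150 mM NaCl, 0.1 mM GDP, 0.05% NP40, 10 min at room temperature with compound.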

Assay [11] can be described thus: qHTS Assay for Identification of Small Molecule Antagonists for NFkB Signaling Pathway (AID 895; active = well fitted inhibition curve with a large enough effect in the signal ratio, with a control signal flat, not every such curve was filed as active; the % refers to the signal ratio; also: potency is read from the fitted curve at half-maximal effect). The procedure, abridged:
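Beta-lactamase reporter read-out (460 and 530 nm emission ratio, 405 nm excitation, 2 hrs substrate loading RT) after 5 hr stimulation with 10 pM TNF alpha in compound-treated NFkB-bla ME-180 cells in low-serum medium.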

Assay [12] can be described thus: qHTS Assay for Identification of Small Molecule Antagonists for Thrombopoietin (TPO) Signaling Pathway (AID 918; active = well fitted curve in the direction sought with a large enough effect; an effect the other way counts as inactive or inconclusive; also: potency is read from the fitted curve at half-maximal effect; nearly all actives have a fitted effect of over 60% in size). The settings on record: TPO-dependent cell signaling reporter, antagonist mode. The procedure, abridged: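 First, Ba/F3 reporter cells expressing human TPO receptor were held overnight without IL-3. Next, compound and 26 pM TPO were added. After 24 hrs incubation at 37 C, luciferase luminescence under the Glycoprotein IIb promoter was recorded.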

Assay [13] deals with Muscarinic acetylcholine receptor M1 (Rattus norvegicus) (UniProt P08482). As to the kind of experiment: qHTS Assay for Antagonists of Acetylcholine Muscarinic M1 Receptor: Kinetic Measurement of Intracellular Calcium Response (AID 943; active = well fitted curve in the direction sought with a large enough effect; an effect the other way counts as inactive or inconclusive;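 also: Fluo-4 calcium signal as peak divided by basal fluorescence over 4 min; nearly all actives have a fitted effect of over 75% in size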). Put shortly:
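Intracellular calcium flux, recorded with Fluo-4 in a kinetic plate reader, served as signal; the response to carbachol at EC80 (100 nM final) was taken as maximal over minimal fluorescence after a 10 min compound pre-incubation in rat M1-CHO cells.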

For assay [14] the target is unchanged. Nature of the assay: qHTS Assay for Antagonists of Acetylcholine Muscarinic M1 Receptor: Measurement of IP-One Response (AID 944; active = well fitted curve in the direction sought with a large enough effect; an effect the other way counts as inactive or inconclusive; also: nearly all actives have a fitted effect of over 75% in size). The procedure, abridged: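 Steps: plate transfected CHO-M1 cells overnight; add test compound, 10 min; add carbachol (200 nM, EC80) in stimulation buffer with LiCl; incubate 30 min; add labelled IP1 tracer and anti-IP1 antibody in lysis buffer; read HTRF after 10 min.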

In assay [15] the target is Pyruvate kinase (Leishmania mexicana) (UniProt Q27686). Nature of the assay: qHTS Validation Assay for Inhibitors of Leishmania Mexicana Pyruvate Kinase (AID 945; active = well fitted curve in the direction sought with a large enough effect; an effect the other way counts as inactive or inconclusive;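 also: 0% = DMSO only neutral control wells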). Put shortly: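 Compounds are tested as eight-point concentration series. Reactions contain 0.2 nM LmPYK E451W, 0.5 mM PEP, 0.1 mM ADP, 7 mM MgCl2 and 50 mM KCl at pH 7.2, run 1 h at room temperature, then read by PKLight luminescence.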

Assay [16] addresses Pyruvate kinase PKM (Homo sapiens) (UniProt P14618). As to the kind of experiment: qHTS Assay for Activators of Human Muscle Pyruvate Kinase (AID 954; active = well fitted curve in the direction sought with a large enough effect, not every such curve was filed as active;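 also: 0% = uninhibited enzyme and -100% = no enzyme or full thiadiazolimine inhibition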). The procedure, abridged:
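Luminescence from a luciferase ATP-detection/stop reagent reported PKM2 activity. Reactions contained 0.1 nM purified human enzyme, 0.5 mM PEP, 0.1 mM ADP and 7 mM MgCl2 at pH 7.2, run 1 h at RT.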

Assay [17] has as its target Alpha-galactosidase (Coffea arabica) (UniProt Q42656). As to the kind of experiment: Counterscreen for Glucocerebrosidase Inhibitors: qHTS Assay for Coffee Bean alpha-Galactosidase at pH 4.5 (AID 957; active = well fitted curve in the direction sought with a large enough effect; an effect the other way counts as inactive or inconclusive;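 also: plate controls were enzyme alone for no effect and no enzyme for full effect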). The procedure, abridged: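 AC50 values derive from Hill-equation modeling of concentration-response data, normalized to no-enzyme and full-activity controls. The pH 4.5 citrate assay used 2 nM coffee bean enzyme and 80 uM fluorogenic substrate for 20 min.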
(In general: The purpose of a counterscreen is to sort out artefacts and off-target activity.)

For assay [18], the target named is alpha-glucosidase (Oryza sativa, rice) (UniProt Q653V4). Nature of the assay: Counterscreen for Glucocerebrosidase Inhibitors: qHTS Assay for Rice alpha-Glucosidase at pH 5.0 (AID 997; active = well fitted curve in the direction sought with a large enough effect; an effect the other way counts as inactive or inconclusive;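 also: 0% = full activity with enzyme and -100% = basal without enzyme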). Put shortly: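 Rice alpha-glucosidase (4 nM final) with 400 uM 4-methylumbelliferyl-alpha-D-glucopyranoside in citrate buffer pH 5.0, 20 min at room temperature, stopped at pH 10; fluorescence 365/440 nm, compounds 0.7 nM–77 uM, AC50 from Hill fits.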

For assay [19], the target named is Alpha-galactosidase (Coffea arabica) (UniProt Q42656). As to the kind of experiment: Counterscreen for Glucocerebrosidase Inhibitors: qHTS Assay for Coffee Bean alpha-Galactosidase at pH 5.9 (AID 998; active = well fitted curve in the direction sought with a large enough effect; an effect the other way counts as inactive or inconclusive;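 also: plate controls were uninhibited enzyme for no effect and no-enzyme basal signal for full effect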). The procedure, abridged:
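Compounds were titrated from 0.7 nM to 77 uM against green coffee bean alpha-galactosidase (2 nM) using 80 uM fluorogenic 4-methylumbelliferyl substrate. After 20 min at room temperature, reactions were stopped at pH 10 and read by fluorescence.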

Glucocorticoid receptor (Homo sapiens), sequence (P04150 whole entry, looked up, the tested form may be a part): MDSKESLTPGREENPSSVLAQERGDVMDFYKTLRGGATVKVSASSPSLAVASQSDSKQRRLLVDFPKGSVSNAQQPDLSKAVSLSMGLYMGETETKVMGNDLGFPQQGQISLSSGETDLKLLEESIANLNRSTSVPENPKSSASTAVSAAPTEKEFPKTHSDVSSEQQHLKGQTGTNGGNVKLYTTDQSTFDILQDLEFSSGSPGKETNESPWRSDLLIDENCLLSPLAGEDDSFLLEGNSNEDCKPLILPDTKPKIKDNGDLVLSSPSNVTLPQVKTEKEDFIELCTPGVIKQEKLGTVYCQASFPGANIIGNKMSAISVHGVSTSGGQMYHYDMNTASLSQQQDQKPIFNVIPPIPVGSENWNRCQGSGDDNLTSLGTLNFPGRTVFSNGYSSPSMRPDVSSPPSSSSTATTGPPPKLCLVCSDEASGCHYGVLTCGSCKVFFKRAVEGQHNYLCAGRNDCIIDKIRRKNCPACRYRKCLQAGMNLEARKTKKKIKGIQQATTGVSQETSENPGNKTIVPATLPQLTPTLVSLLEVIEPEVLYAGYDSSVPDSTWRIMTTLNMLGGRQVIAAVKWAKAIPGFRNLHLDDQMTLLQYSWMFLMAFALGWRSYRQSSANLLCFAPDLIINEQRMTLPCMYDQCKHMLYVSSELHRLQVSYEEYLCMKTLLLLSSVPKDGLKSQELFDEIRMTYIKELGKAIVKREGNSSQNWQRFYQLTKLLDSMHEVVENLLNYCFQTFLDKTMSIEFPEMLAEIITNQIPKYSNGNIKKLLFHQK
Cytochrome P450 2C19 (Homo sapiens), sequence (P33261 whole entry, looked up): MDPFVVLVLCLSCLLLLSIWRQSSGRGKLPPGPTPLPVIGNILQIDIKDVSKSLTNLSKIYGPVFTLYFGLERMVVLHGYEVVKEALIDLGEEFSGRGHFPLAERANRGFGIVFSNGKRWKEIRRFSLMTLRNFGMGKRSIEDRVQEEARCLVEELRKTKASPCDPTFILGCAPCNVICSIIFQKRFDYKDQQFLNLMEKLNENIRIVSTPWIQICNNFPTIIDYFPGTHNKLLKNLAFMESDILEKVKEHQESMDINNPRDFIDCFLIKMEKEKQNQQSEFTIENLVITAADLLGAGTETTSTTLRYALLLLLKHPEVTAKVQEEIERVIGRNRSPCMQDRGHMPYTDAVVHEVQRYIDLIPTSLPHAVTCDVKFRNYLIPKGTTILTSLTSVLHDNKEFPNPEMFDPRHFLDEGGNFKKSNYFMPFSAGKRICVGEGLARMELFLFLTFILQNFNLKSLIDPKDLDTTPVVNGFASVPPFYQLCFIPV
Cytochrome P450 1A2 (Homo sapiens), sequence (P05177 whole entry, looked up): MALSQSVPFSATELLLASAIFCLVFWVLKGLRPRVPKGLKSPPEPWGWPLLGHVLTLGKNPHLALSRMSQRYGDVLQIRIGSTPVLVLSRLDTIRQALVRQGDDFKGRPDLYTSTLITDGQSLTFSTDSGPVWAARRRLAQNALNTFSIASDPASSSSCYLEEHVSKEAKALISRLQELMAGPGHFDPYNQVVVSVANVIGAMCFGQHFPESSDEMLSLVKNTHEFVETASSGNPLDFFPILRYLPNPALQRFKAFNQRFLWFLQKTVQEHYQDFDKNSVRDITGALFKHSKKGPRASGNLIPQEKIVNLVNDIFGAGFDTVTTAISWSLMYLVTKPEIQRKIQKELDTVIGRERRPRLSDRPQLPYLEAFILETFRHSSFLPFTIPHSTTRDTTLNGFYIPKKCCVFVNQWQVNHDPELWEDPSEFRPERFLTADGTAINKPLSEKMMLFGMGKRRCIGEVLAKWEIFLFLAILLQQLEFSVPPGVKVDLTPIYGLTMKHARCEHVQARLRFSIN
Muscarinic acetylcholine receptor M1 (Rattus norvegicus), sequence (P08482 whole entry, looked up): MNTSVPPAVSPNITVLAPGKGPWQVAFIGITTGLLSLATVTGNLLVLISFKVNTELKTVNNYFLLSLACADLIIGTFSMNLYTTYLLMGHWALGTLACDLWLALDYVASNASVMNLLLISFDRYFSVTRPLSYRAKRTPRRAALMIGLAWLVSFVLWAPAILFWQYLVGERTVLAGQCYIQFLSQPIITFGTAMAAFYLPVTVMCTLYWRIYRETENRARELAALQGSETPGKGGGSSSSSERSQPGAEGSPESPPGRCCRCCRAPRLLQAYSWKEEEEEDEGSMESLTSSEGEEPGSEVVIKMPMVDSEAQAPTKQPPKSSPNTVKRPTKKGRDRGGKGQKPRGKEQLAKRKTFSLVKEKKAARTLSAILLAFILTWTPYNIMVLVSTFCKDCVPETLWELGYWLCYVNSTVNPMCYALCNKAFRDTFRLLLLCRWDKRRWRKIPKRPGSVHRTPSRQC
Alpha-galactosidase (Coffea arabica), sequence (Q42656 whole entry, looked up): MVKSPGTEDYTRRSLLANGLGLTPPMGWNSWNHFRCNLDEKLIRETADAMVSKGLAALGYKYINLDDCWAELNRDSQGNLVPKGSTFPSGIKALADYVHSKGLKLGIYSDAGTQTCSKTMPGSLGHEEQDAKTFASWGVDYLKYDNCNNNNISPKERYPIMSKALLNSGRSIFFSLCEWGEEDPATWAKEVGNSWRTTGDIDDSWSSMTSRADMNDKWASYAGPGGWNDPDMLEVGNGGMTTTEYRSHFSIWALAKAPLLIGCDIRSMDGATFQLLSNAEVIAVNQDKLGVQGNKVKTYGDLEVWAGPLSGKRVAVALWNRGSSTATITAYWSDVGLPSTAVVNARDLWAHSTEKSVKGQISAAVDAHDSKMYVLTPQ
3',5'-cyclic-AMP phosphodiesterase 4B (Homo sapiens), sequence (Q07343 whole entry, looked up): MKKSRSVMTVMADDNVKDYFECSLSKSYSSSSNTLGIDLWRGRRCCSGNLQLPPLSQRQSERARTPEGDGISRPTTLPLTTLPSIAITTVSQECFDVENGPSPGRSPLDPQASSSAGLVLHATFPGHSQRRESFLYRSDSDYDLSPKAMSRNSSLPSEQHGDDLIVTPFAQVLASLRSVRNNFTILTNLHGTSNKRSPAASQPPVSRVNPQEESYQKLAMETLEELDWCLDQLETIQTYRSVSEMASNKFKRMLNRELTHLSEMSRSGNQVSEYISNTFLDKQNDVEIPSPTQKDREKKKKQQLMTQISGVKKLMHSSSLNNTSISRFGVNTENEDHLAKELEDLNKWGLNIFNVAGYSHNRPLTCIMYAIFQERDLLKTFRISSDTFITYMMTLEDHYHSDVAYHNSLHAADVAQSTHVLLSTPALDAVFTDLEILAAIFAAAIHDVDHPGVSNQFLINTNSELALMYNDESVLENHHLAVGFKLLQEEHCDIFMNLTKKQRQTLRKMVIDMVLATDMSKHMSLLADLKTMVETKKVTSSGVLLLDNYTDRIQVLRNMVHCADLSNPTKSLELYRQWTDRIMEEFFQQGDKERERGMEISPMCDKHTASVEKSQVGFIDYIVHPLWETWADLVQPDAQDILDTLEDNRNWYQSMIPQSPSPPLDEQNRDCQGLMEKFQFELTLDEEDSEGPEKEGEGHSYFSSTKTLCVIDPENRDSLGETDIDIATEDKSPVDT
Cytochrome P450 2C9 (Homo sapiens), sequence (P11712 whole entry, looked up): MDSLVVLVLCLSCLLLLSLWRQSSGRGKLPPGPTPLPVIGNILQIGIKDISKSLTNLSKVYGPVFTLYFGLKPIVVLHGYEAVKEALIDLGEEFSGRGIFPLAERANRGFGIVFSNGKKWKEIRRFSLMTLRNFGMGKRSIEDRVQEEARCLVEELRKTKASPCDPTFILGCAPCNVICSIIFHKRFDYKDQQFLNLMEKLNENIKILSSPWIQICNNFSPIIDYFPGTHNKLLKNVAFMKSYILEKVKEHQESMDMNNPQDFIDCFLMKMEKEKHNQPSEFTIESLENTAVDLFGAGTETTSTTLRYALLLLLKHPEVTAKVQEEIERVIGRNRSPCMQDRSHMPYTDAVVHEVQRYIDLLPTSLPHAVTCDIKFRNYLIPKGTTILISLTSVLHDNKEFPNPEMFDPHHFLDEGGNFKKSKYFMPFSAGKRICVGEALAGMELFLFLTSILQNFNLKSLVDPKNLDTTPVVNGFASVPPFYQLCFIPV
Guanine nucleotide-binding protein G(i) subunit alpha-1 (Homo sapiens), sequence (P63096 whole entry, looked up): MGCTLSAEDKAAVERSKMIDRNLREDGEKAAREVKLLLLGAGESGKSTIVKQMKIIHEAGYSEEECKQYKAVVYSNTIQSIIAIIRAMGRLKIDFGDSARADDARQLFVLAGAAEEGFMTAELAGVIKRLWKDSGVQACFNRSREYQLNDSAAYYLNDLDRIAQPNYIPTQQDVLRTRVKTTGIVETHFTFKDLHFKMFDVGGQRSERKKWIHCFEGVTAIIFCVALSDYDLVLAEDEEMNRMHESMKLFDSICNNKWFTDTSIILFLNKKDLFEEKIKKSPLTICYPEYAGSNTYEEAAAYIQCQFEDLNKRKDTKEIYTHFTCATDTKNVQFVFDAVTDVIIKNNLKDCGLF
Pyruvate kinase (Leishmania mexicana), sequence (Q27686 2-499 E452W): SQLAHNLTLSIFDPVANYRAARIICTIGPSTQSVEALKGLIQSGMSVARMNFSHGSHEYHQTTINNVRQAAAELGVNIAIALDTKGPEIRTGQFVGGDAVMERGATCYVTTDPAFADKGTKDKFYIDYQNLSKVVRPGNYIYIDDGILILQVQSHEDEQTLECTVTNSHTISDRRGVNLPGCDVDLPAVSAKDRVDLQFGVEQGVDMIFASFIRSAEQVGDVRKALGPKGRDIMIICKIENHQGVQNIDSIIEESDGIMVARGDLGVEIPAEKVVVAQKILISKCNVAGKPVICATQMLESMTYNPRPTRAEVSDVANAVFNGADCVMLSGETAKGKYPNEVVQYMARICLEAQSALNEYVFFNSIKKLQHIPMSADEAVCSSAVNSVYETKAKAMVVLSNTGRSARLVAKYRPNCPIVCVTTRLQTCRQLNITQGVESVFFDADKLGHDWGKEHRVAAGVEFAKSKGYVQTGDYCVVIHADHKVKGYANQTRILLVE

In the case of `CCCCSP1(=S)NCCCO1` (stereo unspecified), the results for the activity change, negative = inhibition in assay [1] and in assay [2] were 2.22% and 1.86%, respectively. For the same molecule, the molecule was called inactive in [3]. Further, the Potency in [4] is more than 20.6 µM.
For `C[C@H]1CCCC(=O)CCCCCc2cc(O)cc(O)c2C(=O)O1`, in that order: -29.6%, 22.4%, “inactive” and more than 20.6 µM.
Take `CC(C)C(=O)N1CCN(CCN=Cc2c(O)n(C)c(=O)n(C)c2=O)CC1`: the activity change, negative = inhibition was 10.2% in assay [1] and -6.53% in assay [2]. Also, the outcome in [3] was inactive.
As for `c1ccc(Cn2ccnc2)cc1`, the activity change, negative = inhibition in assay [1] was 3.97%; in assay [2] it was -0.8%. For the same molecule, in assay [3], the outcome was inactive. Besides, the Potency in assay [4] was more than 20.6 µM.
In the same order, the values of `CN(C)CCc1nn[nH]n1` are 1.85%, -0.26%, “inactive” and more than 20.6 µM.
For `CCCCCCn1c(O)c(C=NCCCn2ccnc2)c(=O)[nH]c1=O`, in that order: -8.92%, -9.29%, “inactive” and more than 20.6 µM.
For `O=C(CCCN1CCC2(CC1)C(=O)N(CCc1ccc(N=C=S)cc1)CN2c1ccccc1)c1ccc(F)cc1`, the activity change, negative = inhibition in assay [1] was -2.99% [at 38 µM]. Also, the Potency entry in assay [5] and in [7] was “inactive” each time. Further, the result in assay [3] was inactive. Besides, the Potency in [4] is more than 46 µM; in assay [6], more than 46 µM; in [8] it was 3.16 µM (active).
`Cn1c(O)c(C=NCCCNC2CCCCC2)c(=O)n(C)c1=O`: the activity change, negative = inhibition is 3.35% in [1] and -13.3% in assay [2]. The molecule was classed as inactive in assay [3]. Moreover, the Potency in assay [4] was more than 20.6 µM.
Consider `COc1ccc(C(=O)CN2CCOCC2)cc1F`, for which the figures for the activity change, negative = inhibition in [1] and in assay [2] were 1.47% and 3.56%, respectively.
On to `CC(C)Cc1[nH]c(=O)c(C#N)c2c1CCC2`, for which the activity change, negative = inhibition in [1] is 8.3%; in [2], 18.5%. Further, the result in assay [3] was inactive. Besides, the Potency in assay [4] was more than 20.6 µM.
With `CCCCNC(=O)Nc1ccc(C(O)(C(=O)OC)C(F)(F)F)cc1` (stereo unspecified), the activity change, negative = inhibition in assay [1] was -12.1%; in assay [2] it was 26.8%. Moreover, the result in [3] was inactive. Besides, the Potency in assay [4] is more than 20.6 µM.
Take `C[C@]1(C(=O)O)[C@@H]2CC[C@@H](O2)[C@@]1(C)C(=O)O`: the activity change, negative = inhibition in [1] is -103% [at 38 µM] (active). The Potency entry in assay [5], in [10], in assay [8], in assay [13], in assay [14] and in assay [15] was “inactive” throughout. In addition, the Potency in assay [6] is more than 46 µM; in [11], 6.31 µM (active); in [12] it was 5.01 µM (active). Moreover, the result in assay [9], in [16], in assay [17], in assay [18] and in assay [19] was inactive.
Turning to `COc1ccc(C2SCC(=O)Nc3c2c(=O)[nH]n3C2CCCCC2)cc1` (stereo unspecified), the figures for the activity change, negative = inhibition in [1] and in assay [2] were -14.7% and 0.11%, respectively. The molecule was classed as inactive in assay [3].
For the molecule `O=c1[nH]c2ccccc2c(=O)n1-c1cccc(Cl)c1`, the activity change, negative = inhibition in assay [1] was 24.2%; in [2], -3.58%. The molecule was called inactive in assay [3]. In assay [4], the Potency was more than 20.6 µM.
